For one assay, the system named is T1, PIP5K2C.
T1 construct: gene PIP4K2C

Another assay deals with T2, PKAC-beta.
T2 construct: gene PRKACB

For the next assay, the system named is T3, PKAC-alpha.
T3 construct: gene PRKACA

In the next assay the test system is T4, PIK4CB.
T4 construct: gene PI4KB

SMILES strings stand for the structures. Some results are limits rather than exact numbers.

The term Kd denotes the constant that tells how readily two partners part at equilibrium. A lower Kd goes with tighter binding.
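Further: kd values determined as follow-up on hits from a single-replicate KINOMEscan panel screen.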

Turning to `CN1CCC(n2cnc(-c3ccc(F)cc3)c2-c2ccnc(NC3CCNCC3)n2)CC1` [SB-229482], in the assay on PIP5K2C, the equilibrium dissociation constant (Kd) was 220 nM.
`CNc1nccc(-c2c(-c3ccc(F)cc3)ncn2CCCN2CCOCC2)n1` [SB-222516]: the dissociation constant Kd in the assay on PIM3 was over 10000 nM.
For the compound `Cl.Cl.c1ccc(-c2cc3ccncc3cc2OC2CCNCC2)cc1` [GSK1122999], the Kd with PRKCE came out at 640 nM; with PRKCH, 390 nM.
In the case of `C[C@@H]1CCN(C(=O)CO)C[C@@H]1N(C)c1ncnc2[nH]ccc12`, the Kd in the assay with PKAC-beta and with PKMYT1 was over 10000 nM each time.
Compound `COc1cc2c(Nc3cccc(NC(=O)c4ccccc4)c3)ncnc2cc1OCCCN1CCOCC1` [GSK223810] registered a dissociation constant (Kd) in the assay with PKAC-alpha of over 10000 nM.
Regarding `Nc1nc(-c2ccccn2)c(-c2ccnc3ccccc23)s1` [GW548057], in the assay on PIP5K1C, the equilibrium dissociation constant (Kd) is over 10000 nM.
As for `CC(C)(C)c1ccc(-n2cnc3c(N)ncnc32)cc1` [SKF-97263], in the assay with PIK3CG, the Kd was 2400 nM.
`CCc1nc(-c2cccc(C)c2)c(-c2ccnc(NC(=O)c3ccccc3)c2)s1` registered a Kd with PIP5K2C of 4100 nM. In other words, the single-digit micromolar range.
Turning to `COc1cc2ncnc(Nc3ccc(OCc4ccccc4Br)c(Cl)c3)c2cc1OC.Cl` [GI261590], the Kd in the assay with PKN1 and in the assay on PRKCQ was over 10000 nM throughout.
In the case of `NC(=O)c1sc(-n2cnc3ccccc32)cc1OCc1ccccc1F` [GSK1024306], the Kd with PLK1 turned out to be 9.6 nM; with PLK2, 25 nM; in the assay with PLK3 it was 52 nM.
Turning to `CSc1nn2c(=O)cc(N3CCOCC3)nc2n1Cc1cccc(Cl)c1Cl` [GSK2347225], the Kd in the assay on PIK3CD worked out at 240 nM. This counts as sub-micromolar.
In turn, `Fc1cccc(COc2ccc(Nc3ncnc4sc(-c5ccc[nH]5)cc34)cc2Cl)c1` [GW707818] displayed a Kd in the assay with PRKCH of over 10000 nM.
For `O=C(Nc1ccccc1F)NC1CCN(c2ccnc(Nc3ccc(F)cc3)n2)C1` (stereo not drawn) [GSK1379722], the Kd with PIK4CB is over 10000 nM.
As for `CNc1nccc(-c2c(-c3ccc(F)cc3)ncn2C2CCN(C)CC2)n1` [SB-222903], binding in the assay on PIP5K2C was characterised by a dissociation constant (Kd) of 39 nM.
On to `O=C(c1ccc(-c2cc(-c3c[nH]nc3-c3ccccn3)ccn2)cc1)N1CCCC1` [GW792479], for which the Kd in the assay with PIM1 was over 10000 nM; with PIP5K2C, 21 nM; in the assay on PRKCI, over 10000 nM.
Take `Cc1cccc(-c2nc(Nc3ccc4[nH]nnc4c3)c3ccccc3n2)n1` [GW867587]: the equilibrium dissociation constant (Kd) came out at 61 nM in the assay with PRKD1 and 83 nM in the assay on PRKD2.

These data come from PMC5540273 (PLoS ONE, 2017).
